The source made the active and inactive calls.
What was measured:
[1] = small molecules captured by biotinylated probe aFSTL3 – biochemical, small-molecule microarray, fluorescence 635/667, stem cell growth factor project, primary screen (AID 1064); conditions: higher = more signal;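 also: measures binding of the biotinylated anti-FSTL3 antibody to printed compounds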
[2] = binders from COS7 lysate, DM2A8 probe, primary screen, torsin A project, cell lysate, small-molecule microarray, fluorescence 635/667 (AID 1065); conditions: higher = more signal, COS7 lysate expressing mutant human TOR1A
[3] = small molecules captured by biotinylated probe aFGF2 – biochemical, small-molecule microarray, fluorescence 635/667, stem cell growth factor project, primary screen (AID 1067); conditions: higher = more signal;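 also: measures binding of biotinylated aFGF2 protein to printed compounds on slides; z-score merges feature fluorescence and signal-to-noise across triplicate slides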
[4] = small molecules captured by biotinylated probe aFGF10 – biochemical, small-molecule microarray, fluorescence 635/667, stem cell growth factor project, primary screen (AID 1071); conditions: higher = more signal;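 also: score merges 667 nm spot intensity and signal to noise from triplicate slides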
[5] = molecular target: Neurogenic locus notch homolog protein 2 (Homo sapiens) (UniProt Q04721); assay: small molecules binding Notch2 protein – biochemical, small-molecule microarray, 635 nm fluorescence, stem cell growth factors, primary screen (AID 1073); conditions: higher = more signal
[6] = molecular target: Pro-neuregulin-1, membrane-bound isoform (Homo sapiens) (UniProt Q02297); assay: small molecules binding neuregulin-1 protein – biochemical, small-molecule microarray, fluorescence 635/667, psychiatric disease protein project, primary screen (AID 1075); conditions: NRG1 binding, 635 nm fluorescence, higher = more signal;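 also: score combines 667 nm spot fluorescence with signal to noise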
Sequence of Pro-neuregulin-1, membrane-bound isoform (Homo sapiens) (Q02297 whole entry, looked up, the tested form may be a part, canonical isoform): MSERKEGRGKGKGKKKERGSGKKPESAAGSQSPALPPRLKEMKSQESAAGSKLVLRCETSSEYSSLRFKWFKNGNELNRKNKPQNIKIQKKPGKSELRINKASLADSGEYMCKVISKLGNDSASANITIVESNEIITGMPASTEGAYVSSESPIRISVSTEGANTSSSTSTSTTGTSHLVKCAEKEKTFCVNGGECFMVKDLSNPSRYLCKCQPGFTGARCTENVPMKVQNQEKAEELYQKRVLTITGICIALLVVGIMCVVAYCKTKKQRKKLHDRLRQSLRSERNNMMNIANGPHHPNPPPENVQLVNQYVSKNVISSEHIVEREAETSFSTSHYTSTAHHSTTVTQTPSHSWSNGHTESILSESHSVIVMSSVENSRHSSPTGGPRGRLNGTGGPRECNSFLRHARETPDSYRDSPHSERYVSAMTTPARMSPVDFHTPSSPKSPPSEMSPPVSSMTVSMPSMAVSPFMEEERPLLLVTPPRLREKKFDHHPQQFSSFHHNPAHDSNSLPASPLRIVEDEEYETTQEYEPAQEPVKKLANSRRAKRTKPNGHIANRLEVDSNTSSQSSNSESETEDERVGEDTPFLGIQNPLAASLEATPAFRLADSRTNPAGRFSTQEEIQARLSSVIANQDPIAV

[7] = test system: Neuregulin-1 EGF-like domain; assay: small molecules binding NRG1 EGF domain – biochemical, small-molecule microarray, 635 nm fluorescence, primary screen (AID 1081); conditions: higher = more signal;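 also: binding of the protein to compounds printed on small-molecule microarray slides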
[8] = FRG1 expression reporter modulators in myotubes – cell-based, C2C12 myotubes, firefly/Renilla luciferase, luminescence, FRG1 inhibition for FSHD, primary screen (AID 1084); conditions: FRG1 promoter luciferase, higher = more signal, called active from +8 up or from −8 down
[9] = small molecules captured by biotinylated probe aFST – biochemical, small-molecule microarray, fluorescence 635/667, stem cell growth factor project, primary screen (AID 1086); conditions: higher = more signal;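 also: score merges 667 nm fluorescence with signal-to-noise of each printed compound spot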
[10] = binders of probe aHhip on microarray, primary screen, stem cell growth factor project, biochemical, small-molecule microarray, fluorescence 635/667 (AID 1087); conditions: higher = more signal;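 also: score merges spot fluorescence at 667nm with spot signal to noise ratio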
[11] = test system: PRMT1 (protein arginine N-methyltransferase 1); assay: small molecules binding arginine methyltransferase PRMT1 – biochemical, small-molecule microarray, 635 nm fluorescence, primary screen (AID 1088); conditions: higher = more signal;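 also: binding of Prmt1 protein to compounds spotted on small-molecule microarray slides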
[12] = growth effects on S. cerevisiae YJM789 – YJM789 clinical isolate, OD600, 24 h, basal, primary screen (AID 1089); conditions: higher = more signal, called active from +8 up or from −8 down;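 also: growth of clinical yeast isolate S. cerevisiae YJM 789 seeded 1000 cells per well; test concentration not given here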
[13] = S. pombe growth modifiers, basal conditions – strain 972, OD600, 24 h, no modulator, primary screen (AID 1090);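 also: basal condition with compound alone and no growth modifier present; test concentration not given here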; conditions: S. pombe 972 growth, higher = more signal, called active from +8 up or from −8 down
[14] = budding yeast growth modifiers under rapamycin – strain BY4716, OD600, 96 h, primary screen (AID 1091); also: test concentration not given here; conditions: S. cerevisiae BY4716 + rapamycin, higher = more signal, called active from +8 up or from −8 down
[15] = molecular target: Torsin-1A-interacting protein 2 (Homo sapiens) (UniProt Q8NFQ8); assay: small molecules binding lysate-expressed LULL1 – cell lysate, human LULL1 lysate, 635/667 nm fluorescence, primary screen (AID 1092); conditions: small-molecule microarray, hLULL1 lysate binding, 635 nm fluorescence; higher = more signal;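 also: probe is lysate of COS7 cells overexpressing human LULL1; score merges per-feature 667 nm fluorescence with signal-to-noise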
Sequence of Torsin-1A-interacting protein 2 (Homo sapiens) (Q8NFQ8 whole entry, looked up): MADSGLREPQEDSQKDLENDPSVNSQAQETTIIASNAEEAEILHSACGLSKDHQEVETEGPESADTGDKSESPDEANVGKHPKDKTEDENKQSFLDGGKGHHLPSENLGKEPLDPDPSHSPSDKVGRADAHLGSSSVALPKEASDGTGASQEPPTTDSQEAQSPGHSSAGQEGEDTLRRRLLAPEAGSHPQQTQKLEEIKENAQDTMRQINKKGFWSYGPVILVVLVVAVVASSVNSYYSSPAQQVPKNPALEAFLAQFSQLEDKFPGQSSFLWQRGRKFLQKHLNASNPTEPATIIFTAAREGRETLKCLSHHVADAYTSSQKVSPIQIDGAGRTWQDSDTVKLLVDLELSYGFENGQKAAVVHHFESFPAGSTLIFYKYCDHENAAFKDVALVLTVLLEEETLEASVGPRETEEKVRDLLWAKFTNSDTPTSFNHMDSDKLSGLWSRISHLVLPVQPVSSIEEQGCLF

[16] = optical density change of DRC41 E. coli – strain DRC41, OD650, 24 h, E. coli filamentation project, primary screen (AID 1093);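 also: MC1000 strain lacking acrAB efflux and sulA so SOS filamentation is blocked; test concentration not given here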; conditions: E. coli DRC41 growth, higher = more signal, called active from +8 up or from −8 down
[17] = probe aLefty2 binding to arrayed compounds – biochemical, biotinylated probe, 635/667 nm fluorescence, primary screen (AID 1094); conditions: small-molecule microarray, higher = more signal;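 also: score merges spot fluorescence near 667 nm with spot signal-to-noise ratio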
[18] = test system: Noggin (protein binding on small-molecule microarray); assay: small molecules binding Noggin protein – biochemical, 635/667 nm fluorescence, primary screen (AID 1095); conditions: 635 nm fluorescence, higher = more signal;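 also: score merges 667 nm feature fluorescence with signal to noise over triplicate slides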
[19] = molecular target: Neurogenic locus notch homolog protein 3 (Homo sapiens) (UniProt Q9UM47); assay: small molecules binding NOTCH3 protein – biochemical, 635/667 nm fluorescence, primary screen (AID 1096); conditions: small-molecule microarray, 635 nm fluorescence, higher = more signal
Sequence of Neurogenic locus notch homolog protein 3 (Homo sapiens) (Q9UM47 whole entry, looked up): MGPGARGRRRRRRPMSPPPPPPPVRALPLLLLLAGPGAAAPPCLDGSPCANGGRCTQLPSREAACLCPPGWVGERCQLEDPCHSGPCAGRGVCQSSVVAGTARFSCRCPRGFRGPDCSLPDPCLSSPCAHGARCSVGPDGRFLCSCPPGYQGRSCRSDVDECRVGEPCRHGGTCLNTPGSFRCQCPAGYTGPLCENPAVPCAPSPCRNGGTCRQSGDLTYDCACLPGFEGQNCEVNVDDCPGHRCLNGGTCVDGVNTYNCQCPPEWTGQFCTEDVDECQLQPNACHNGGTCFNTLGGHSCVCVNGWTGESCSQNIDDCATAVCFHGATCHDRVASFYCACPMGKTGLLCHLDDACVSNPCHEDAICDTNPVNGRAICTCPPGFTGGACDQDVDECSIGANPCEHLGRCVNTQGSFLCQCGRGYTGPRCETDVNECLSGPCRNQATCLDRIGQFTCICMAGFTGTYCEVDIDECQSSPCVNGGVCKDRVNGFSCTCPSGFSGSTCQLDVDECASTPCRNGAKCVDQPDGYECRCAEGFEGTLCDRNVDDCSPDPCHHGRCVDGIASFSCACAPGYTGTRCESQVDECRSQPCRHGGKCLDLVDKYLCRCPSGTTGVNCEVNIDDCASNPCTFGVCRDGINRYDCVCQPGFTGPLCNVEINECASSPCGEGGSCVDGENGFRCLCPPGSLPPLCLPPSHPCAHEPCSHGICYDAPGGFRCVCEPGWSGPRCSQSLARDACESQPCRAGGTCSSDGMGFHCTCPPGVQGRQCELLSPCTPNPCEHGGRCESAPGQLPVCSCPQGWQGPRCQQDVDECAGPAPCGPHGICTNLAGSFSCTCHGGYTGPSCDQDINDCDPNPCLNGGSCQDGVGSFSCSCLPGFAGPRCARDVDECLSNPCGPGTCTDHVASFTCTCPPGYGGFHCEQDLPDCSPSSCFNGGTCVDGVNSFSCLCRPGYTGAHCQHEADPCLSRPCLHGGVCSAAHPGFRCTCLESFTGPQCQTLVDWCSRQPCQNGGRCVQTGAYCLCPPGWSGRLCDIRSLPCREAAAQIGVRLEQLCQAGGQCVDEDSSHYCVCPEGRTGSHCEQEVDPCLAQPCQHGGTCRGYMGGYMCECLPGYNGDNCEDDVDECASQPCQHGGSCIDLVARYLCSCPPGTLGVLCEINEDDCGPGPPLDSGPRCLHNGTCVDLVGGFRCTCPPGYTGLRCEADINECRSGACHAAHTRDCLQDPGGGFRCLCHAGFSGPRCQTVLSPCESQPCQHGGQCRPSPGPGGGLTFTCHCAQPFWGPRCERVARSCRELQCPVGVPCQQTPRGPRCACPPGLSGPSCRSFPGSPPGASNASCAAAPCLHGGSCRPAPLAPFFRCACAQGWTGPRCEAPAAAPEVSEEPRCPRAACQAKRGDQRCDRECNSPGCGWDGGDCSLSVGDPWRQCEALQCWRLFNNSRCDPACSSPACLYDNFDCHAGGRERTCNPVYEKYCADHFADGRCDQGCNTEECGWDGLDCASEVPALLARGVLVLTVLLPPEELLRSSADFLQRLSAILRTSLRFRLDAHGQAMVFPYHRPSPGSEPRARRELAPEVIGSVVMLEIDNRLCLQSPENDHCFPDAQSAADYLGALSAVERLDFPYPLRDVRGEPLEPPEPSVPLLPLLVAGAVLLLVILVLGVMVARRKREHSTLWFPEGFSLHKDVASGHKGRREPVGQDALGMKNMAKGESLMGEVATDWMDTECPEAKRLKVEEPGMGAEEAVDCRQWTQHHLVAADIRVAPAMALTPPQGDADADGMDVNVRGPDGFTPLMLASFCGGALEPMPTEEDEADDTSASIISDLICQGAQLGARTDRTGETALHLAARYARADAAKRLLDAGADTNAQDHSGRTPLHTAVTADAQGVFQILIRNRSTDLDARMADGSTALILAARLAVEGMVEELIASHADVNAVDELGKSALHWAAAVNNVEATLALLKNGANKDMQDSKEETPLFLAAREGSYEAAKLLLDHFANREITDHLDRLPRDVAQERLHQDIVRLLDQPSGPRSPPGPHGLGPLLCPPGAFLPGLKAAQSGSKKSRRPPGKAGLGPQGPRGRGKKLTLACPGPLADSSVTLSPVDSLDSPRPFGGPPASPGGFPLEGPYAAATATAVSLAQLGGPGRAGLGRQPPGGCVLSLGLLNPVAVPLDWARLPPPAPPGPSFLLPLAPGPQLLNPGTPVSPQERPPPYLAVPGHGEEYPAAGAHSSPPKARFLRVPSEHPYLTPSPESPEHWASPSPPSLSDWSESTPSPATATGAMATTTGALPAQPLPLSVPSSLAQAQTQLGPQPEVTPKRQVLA

[20] = probe aEGFR binding to arrayed compounds – biochemical, biotinylated probe, 635/667 nm fluorescence, primary screen (AID 1097); conditions: small-molecule microarray, higher = more signal;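 also: probe is a biotinylated anti-EGFR antibody binding compounds printed on slides; score combines fluorescence near 667 nm and signal to noise of each spot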

SMILES | composite z-score [1] | composite z-score [2] | composite z-score [3] | composite z-score [4] | composite z-score [5] | composite z-score [6] | composite z-score [7] | z-score [8] | composite z-score [9] | composite z-score [10] | composite z-score [11] | z-score [12] | z-score [13] | z-score [14] | composite z-score [15] | z-score [16] | composite z-score [17] | composite z-score [18] | composite z-score [19] | composite z-score [20]
O=C1OCCC/C=C\[C@H]2OC34C=CCN(Cn5nnc6ccccc65)C(=O)[C@H]3N(CCO)C(=O)[C@@H]4C12 (stereo not given in full) | -0.335 | -1.46 | -0.206 | 0.0278 | -0.918 | 1.21 | 1.16 | 0.356 (inactive) | -0.486 | 0.382 | -0.614 | 0.744 (inactive) | -0.0999 (inactive) | -0.277 (inactive) | 1.41 | 2.83 (inactive) | 0.478 | -0.708 | -0.571 | -0.0015
CC(C)[C@@H](CO)NC(=O)[C@H]1[C@@H](c2ccccc2)N(c2ccccc2)O[C@@H]1C | -0.5 | -0.245 | -0.143 | 0.439 | -0.208 | -0.0453 | 0.396 | -0.579 (inactive) | -0.0238 | -0.0237 | -0.159 | -0.0247 (inactive) | -0.207 (inactive) | 0.072 (inactive) | 1.02 | 1.08 (inactive) | -0.193 | 0.171 | -0.271 | -0.177
O=C(NCc1ccccc1)[C@@H]1c2ccccc2C(=O)N(CC23CC4CC(CC(C4)C2)C3)[C@H]1c1ccc(CO)cc1 | -0.906 | 0.0469 | -0.0494 | 0.484 | 1.01 | 1.45 | 1.2 | -3.34 (inactive) | 0.193 | -0.0994 | 1.55 | -0.52 (inactive) | -0.0538 (inactive) | 0.988 (inactive) | 2.9 | -0.668 (inactive) | -0.225 | 1.72 | 1.05 | -0.137
C=CCN1C(=O)[C@]2(O[C@H](CCO)[C@@H]([Si](C)(C)c3ccc(OC)cc3)[C@@H]2C)c2cc(N3CCCCC3=O)ccc21 | -0.5 | 0.897 | -0.0291 | 0.428 | 1.15 | 1.42 | 1.24 | -3.81 (inactive) | 0.645 | -0.13 | 1.54 | -0.242 (inactive) | 0.413 (inactive) | 2.23 (inactive) | 2.37 | 1.27 (inactive) | -0.106 | 1.06 | 1.14 | 0.048
COc1ccc(C(O)C2C=CC3C(=O)NC(=O)C3N2Nc2ccccn2)cc1 (stereo not given) | -0.0118 | -0.765 | 0.0143 | 0.585 | 0.891 | 0.843 | 0.844 | 1 (inactive) | 0.357 | -0.159 | 0.425 | 0.181 (inactive) | 0.312 (inactive) | 0.359 (inactive) | 0.665 | -0.434 (inactive) | 0.251 | 0.195 | 0.49 | 0.164
C#CCN(CC=C(C)C)[C@H](CO)c1ccccc1 | -0.418 | 0.0737 | -0.164 | -0.078 | 0.204 | -0.223 | -0.187 | -0.154 (inactive) | -0.0173 | -0.199 | 0.489 | -0.319 (inactive) | -4.47 (inactive) | -1.92 (inactive) | 0.0196 | 0.333 (inactive) | -0.0518 | 0.223 | 0.109 | -0.0814
O=C1OCCC=C[C@H]2OC34C=CCN(CCN5CCOCC5)C(=O)[C@H]3N(CCCCCCO)C(=O)[C@@H]4C12 (stereo not given in full) | -0.174 | -0.352 | -0.147 | 0.0933 | -0.849 | -0.0296 | 0.988 | -0.263 (inactive) | -0.235 | -0.169 | 0.358 | 0.807 (inactive) | -1 (inactive) | 0.201 (inactive) | 0.562 | 0.15 (inactive) | -0.294 | -0.627 | -0.017 | -0.251
CCOC(=O)[C@H]1CC=C2CC1C(=O)N1CCC[C@@H]1[C@@H]2O[Si](C)(C)C(C)(C)C (stereo not given in full) | -0.502 | -0.0173 | -0.221 | -0.0337 | -1.9 | -0.596 | -0.415 | -0.591 (inactive) | -0.686 | -0.0994 | -0.295 | -2.4 (inactive) | -21.2 (active) | -1.8 (inactive) | 0.368 | -0.558 (inactive) | -0.376 | 0.451 | -0.979 | -0.265
O=C1O[C@H](c2ccccc2)[C@H](c2ccccc2)N2[C@H]1[C@@H](C(=O)Nc1nc3ccccc3s1)[C@]1(C(=O)Nc3ccc(C#CC4(O)CCCCCC4)cc31)[C@H]2c1ccc(OCCO)cc1 | -0.317 | 0.792 | -0.129 | 0.805 | 0.642 | 1.7 | 1.06 | 1.97 (inactive) | 0.395 | 0.0413 | 1.56 | 1.22 (inactive) | 1.76 (inactive) | 1.76 (inactive) | 2.2 | 0.546 (inactive) | 0.0317 | 0.986 | 1.02 | 0.0589
CCOC(=O)C[C@H]1[C@H](OC(=O)c2ccc(C(=O)c3ccccc3)cc2)[C@@H](NC(=O)c2ccc(-c3ccccc3)cc2)c2cc(OCCCO)ccc2N1C(=O)c1ccccc1 | -0.57 | -0.264 | -0.212 | 0.577 | 0.639 | 0.771 | 0.744 | 0.805 (inactive) | 0.319 | -0.164 | 1.36 | -0.575 (inactive) | -0.34 (inactive) | -0.169 (inactive) | 1.45 | -0.83 (inactive) | -0.221 | 0.421 | 1.03 | 0.0911
